According to the supplement of paper PMC3334620:
The full ranking holds about 33,000 sequences; the median of “E-score (-0.5 to 0.5)” is about -0.0014, and the highest 2% start at about 0.25. The entries come from a sample that favours the highest values as a whole.

These sequences were tested against T1, Cad1 (UniProt P24813) (assay: PBM E-score (8-mer binding enrichment) (E-score (-0.5 to 0.5)); higher = stronger / more preferred TF binding). Conditions: protein concentration: 100 nM; construct: GST-full length.
T1 sequence: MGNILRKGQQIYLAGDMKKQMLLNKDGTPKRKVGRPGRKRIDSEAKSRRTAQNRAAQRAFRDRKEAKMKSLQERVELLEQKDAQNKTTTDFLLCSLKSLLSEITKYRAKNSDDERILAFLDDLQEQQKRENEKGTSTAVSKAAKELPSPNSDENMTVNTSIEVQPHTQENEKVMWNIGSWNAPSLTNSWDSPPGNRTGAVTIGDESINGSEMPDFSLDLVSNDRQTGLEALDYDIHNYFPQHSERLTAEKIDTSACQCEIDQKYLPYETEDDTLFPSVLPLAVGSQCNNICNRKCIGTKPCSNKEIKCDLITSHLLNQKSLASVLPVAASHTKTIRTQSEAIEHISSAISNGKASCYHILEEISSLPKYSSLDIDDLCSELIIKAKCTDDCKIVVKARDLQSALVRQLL
Procedure, shortened: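 Using PURExpress in vitro transcription/translation, GST-tagged yeast transcription factors were made in full-length or DNA-binding-domain form. These were applied at about 100-200 nM to double-stranded universal all-10-mer Agilent arrays, and bound protein was detected with fluorescent anti-GST. Scans were normalised with masliner before the Universal PBM Analysis Suite assigned E-scores to ungapped eight-base words pooled with their reverse complements.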
ACCAAGGC was tested, and the “PBM E-score” value was -0.0921.
With GCCTCAGC the “PBM E-score” value was -0.0857.
In the case of CGTCCGTA, the “PBM E-score” value was -0.0771.
CACCCGCC was tested, and the “PBM E-score” value was 0.0605.
In the case of CATAGAGC, the “PBM E-score” value was -0.22.
In the case of CAATATTC, the “PBM E-score” value was 0.0508.
AAGCCGGC was tested, and the “PBM E-score” value was 0.149.
For ATGATTAC, the “PBM E-score” value was 0.192.
CGCAGACG was tested, and the “PBM E-score” value was 0.257.
TAATCGAA was tested, and the “PBM E-score” value was 0.35.
AAATCGGG was tested, and the “PBM E-score” value was 0.0578.
In the case of CGAACCGA, the “PBM E-score” value was 0.262.
In the case of ACGGGCAA, the “PBM E-score” value was -0.05.
In the case of ATCGCGAT, the “PBM E-score” value was 0.237.
GTCTCCTA was tested, and the “PBM E-score” value was -0.194.
For AAATATGA, the “PBM E-score” value was 0.234.
For CATATTGC, the “PBM E-score” value was -0.116.
In the case of AGTAATCC, the “PBM E-score” value was 0.229.
For AAACGAAA, the “PBM E-score” value was 0.287.
In the case of CGTACTTC, the “PBM E-score” value was 0.096.
With CATTACTC the “PBM E-score” value was 0.0943.
ACAAGAAT was tested, and the “PBM E-score” value was 0.00675.
With ATAAACCC the “PBM E-score” value was 0.0626.
For TACCCAGA, the “PBM E-score” value was 0.109.
CCGATTGC was tested, and the “PBM E-score” value was 0.25.
For AACCCCTC, the “PBM E-score” value was -0.319.
For GAAGAACA, the “PBM E-score” value was 0.121.
ATGTCACG was tested, and the “PBM E-score” value was 0.0134.
With CGAGCGAC the “PBM E-score” value was 0.0243.
For CGCGCGAG, the “PBM E-score” value was 0.302.
For AACTAATG, the “PBM E-score” value was 0.283.
For CCATAAGA, the “PBM E-score” value was -0.0777.
With AAGCGCCT the “PBM E-score” value was -0.165.
CCAGTAAA was tested, and the “PBM E-score” value was -0.0575.
For ATATATAA, the “PBM E-score” value was 0.32.
For CTATCAAA, the “PBM E-score” value was 0.0734.
In the case of AAATTCCA, the “PBM E-score” value was 0.308.
CCCAGCGG was tested, and the “PBM E-score” value was -0.264.
In the case of CATGCGCA, the “PBM E-score” value was 0.116.
For ATTCAAGA, the “PBM E-score” value was 0.0376.
GAAAATTA was tested, and the “PBM E-score” value was 0.13.
ATAGTAAA was tested, and the “PBM E-score” value was 0.225.
In the case of GCATAAGC, the “PBM E-score” value was 0.254.
For ATATCGCG, the “PBM E-score” value was 0.267.
With TCCTCAAA the “PBM E-score” value was -0.166.
In the case of AACGGAAT, the “PBM E-score” value was 0.269.
With AGTTTCCG the “PBM E-score” value was 0.105.
In the case of GTAATCTA, the “PBM E-score” value was 0.268.
CGCAGCAC was tested, and the “PBM E-score” value was 0.0114.
In the case of ATATTTAA, the “PBM E-score” value was 0.272.
For CACGCTCA, the “PBM E-score” value was 0.261.
In the case of GAGCCCAC, the “PBM E-score” value was -0.1.
CGTAACAC was tested, and the “PBM E-score” value was 0.124.
In the case of GTCTACAC, the “PBM E-score” value was 0.0321.
In the case of ATAAATAG, the “PBM E-score” value was 0.121.
For AGCAACCA, the “PBM E-score” value was 0.0389.
In the case of AGCGCTAT, the “PBM E-score” value was 0.278.
With GAGTAACA the “PBM E-score” value was -0.00744.
ATACTTGC was tested, and the “PBM E-score” value was 0.0566.
AGCTCCGG was tested, and the “PBM E-score” value was -0.115.
CAAATTTG was tested, and the “PBM E-score” value was 0.33.
For ATAATGAA, the “PBM E-score” value was 0.166.
For GCGGGTAC, the “PBM E-score” value was 0.0345.
AAAGAACA was tested, and the “PBM E-score” value was 0.0562.
With CTGATTAC the “PBM E-score” value was 0.334.
AAATATTA was tested, and the “PBM E-score” value was 0.298.
For AGCAATCA, the “PBM E-score” value was 0.216.
ACATAATA was tested, and the “PBM E-score” value was 0.178.
CAGTATCA was tested, and the “PBM E-score” value was 0.0166.
ACTACTAA was tested, and the “PBM E-score” value was 0.158.
AGTTAGTA was tested, and the “PBM E-score” value was 0.0725.
With ACTTATTA the “PBM E-score” value was 0.192.
In the case of TATCGCAA, the “PBM E-score” value was 0.22.
With TAAAAGAA the “PBM E-score” value was 0.0891.
For ACAGAAAG, the “PBM E-score” value was -0.0964.
CAACGCGG was tested, and the “PBM E-score” value was 0.0152.
In the case of GACAGATA, the “PBM E-score” value was 0.0715.
For GAGCTTGC, the “PBM E-score” value was -0.048.
For CTGGAGGA, the “PBM E-score” value was -0.121.
AAGGCTGA was tested, and the “PBM E-score” value was -0.00348.
ATTGTCCC was tested, and the “PBM E-score” value was -0.0923.
In the case of ACCCGTTC, the “PBM E-score” value was -0.0216.
With ATATTATG the “PBM E-score” value was 0.268.
ATAGAATC was tested, and the “PBM E-score” value was -0.129.
TATTAATA was tested, and the “PBM E-score” value was 0.339.
With TCTAATAA the “PBM E-score” value was 0.0758.
GGCGGTAA was tested, and the “PBM E-score” value was 0.045.
In the case of ATCGATGG, the “PBM E-score” value was 0.0786.
For AGGATCTA, the “PBM E-score” value was -0.266.
For ACAAACAT, the “PBM E-score” value was 0.145.
With GGCTCCAC the “PBM E-score” value was -0.182.
With CAGCGCTA the “PBM E-score” value was 0.157.
With AGTATATA the “PBM E-score” value was 0.285.
In the case of GGCATTGA, the “PBM E-score” value was -0.0489.
